# Screens from PubChem.
# Rv3671c inh = Rv3671c serine protease inhibitors, primary screen, biochemical, fluorescence polarization, M. tuberculosis H37Rv; AID 2606, 2010; inhibition, % at 5.96 µM; 0.048% of 320,000 active; P9WHR9; in the data active = inhibition above about 38%;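 note: extracellular domain of Rv3671c used as enzyme; 0% = enzyme with DMSO and 100% = no enzyme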
# RecA splice inh = Mtb RecA intein splicing inhibitors, primary screen, biochemical, fluorescence, HTS | cell-free RecA intein splicing | Protein RecA (Mycobacterium tuberculosis (strain ATCC 25618 / H37Rv)), P9WHJ3 | 0.75% of 290,000 active | AID 2221, 2009 | inhibition, % (no concentration beside the values); in the data active = inhibition above about 30%;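 note: 0% = vehicle wells and 100% = reference inhibitor control wells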
# Mtb bLac sens = beta-lactam sensitization of Mtb H37Rv, H37Rv | M. tuberculosis H37Rv growth with meropenem, percent inhibition | inhibition, % at 25 µM | 0.27% of 330,000 active | AID 434955, 2010; call rule not given here;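 note: growth measured after seven days incubation then overnight dye step; 0% = bacteria only wells and 100% = bacteria with antibiotic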
# Mtb UGM inh = M. tuberculosis UGM enzyme inhibitors, primary screen, biochemical, fluorescence polarization, single point | UDP-galactopyranose mutase (Mycobacterium tuberculosis (strain ATCC 25618 / H37Rv)), … | purified UGM, fluorescence polarization probe displacement | inhibition, % at 10 µM | 0.06% of 320,000 active | AID 504406, 2011; in the data active = inhibition above about 10%, passing the limit was not always enough
# Target sequence (P9WIQ1 whole entry, looked up): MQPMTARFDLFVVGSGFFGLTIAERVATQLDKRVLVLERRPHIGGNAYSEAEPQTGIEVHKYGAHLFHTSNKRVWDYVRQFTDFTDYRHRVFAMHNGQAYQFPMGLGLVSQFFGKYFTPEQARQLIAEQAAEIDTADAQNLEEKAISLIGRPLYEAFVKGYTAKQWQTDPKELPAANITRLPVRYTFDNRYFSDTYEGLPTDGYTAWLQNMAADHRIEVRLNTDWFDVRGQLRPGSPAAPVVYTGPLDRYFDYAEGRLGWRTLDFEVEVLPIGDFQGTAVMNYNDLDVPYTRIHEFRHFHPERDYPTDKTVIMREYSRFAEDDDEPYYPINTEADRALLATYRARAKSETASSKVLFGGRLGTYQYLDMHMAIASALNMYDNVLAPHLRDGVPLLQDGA
# GDH-TPI counter-1 = GDH-TPI coupling enzyme inhibitors, primary screen, artefact control for M. tuberculosis FBA inhibitor project, biochemical, absorbance, full deck; GDH-TPI coupled enzyme counterscreen, NADH absorbance; inhibition, % at 4.8 µM; 1.2% of 360,000 active; in the data active = inhibition above about 30%;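 note: 0% = DMSO wells and 100% = wells lacking the enzyme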
# FBA Mtb inh = Mtb FBA enzyme inhibitors, primary screen, biochemical, fluorescence, strain H37Rv; Fructose-bisphosphate aldolase (Mycobacterium tuberculosis (strain ATCC 25618 / H37Rv)), …; purified M. tuberculosis FBA, fluorescence read-out; inhibition, % at 1 µM; 2.3% of 360,000 active;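 note: 0% = vehicle and 100% = reference inhibitor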
# Mtb FBA inh conf = M. tuberculosis aldolase blockers, biochemical, fluorescence, strain H37Rv, confirmation. shares compounds with FBA Mtb inh. purified M. tuberculosis FBA, fluorescence read-out. inhibition, % at 1 µM. 78% of 5,600 active. AID 651616, 2012;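 note: 0% = vehicle wells and 100% = reference inhibitor wells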
# GDH-TPI counter-2 = GDH-TPI coupling enzyme inhibitors, artefact control for M. tuberculosis FBA inhibitor project, biochemical, fluorescence, high throughput | inhibition, % at 1 µM | AID 652141, 2013 | shares compounds with FBA Mtb inh | 81% of 5,600 active | GDH-TPI coupled enzyme counterscreen; in the data active = inhibition above about 10%
# GDH-TPI DR = GDH-TPI coupling enzyme inhibitors, dose response, artefact control for M. tuberculosis FBA inhibitor project, biochemical, fluorescence, IC50; shares compounds with FBA Mtb inh; GDH-TPI coupled enzyme assay, artifact counterscreen; IC50, µM; 79% of 170 active; call rule not given here
# The depositor's hits bear a star; / = no result shown; + = active, no number. Rows were chosen to be rich in hits. Some 4% of all compounds tested hit in one or more screens of this group. Cut-off read from the data, not from the text of the source, unless noted: active = inhibition above about 27%; inactive = the rest.
SMILES,Rv3671c inh,RecA splice inh,Mtb bLac sens,Mtb UGM inh,GDH-TPI counter-1,FBA Mtb inh,Mtb FBA inh conf,GDH-TPI counter-2,others
CC(C)(C)NC(=O)C1(C)CCC(=O)N1CC(F)(F)F (centres undefined),/,/,/,/,/,3,/,/,
O=C(NNC(=O)C1C2CCCCC21)c1coc(=O)c(Br)c1 (centres undefined),13,-2,0,-3,15,54*,86*,50*,
N#Cc1cccc(NC(=O)c2cc(C3CCCCN3S(=O)(=O)c3cccc4cccnc34)on2)c1 (centres undefined),/,/,/,/,6,-3,/,/,
CN1CCN(C(=O)c2cc3c(ccc4ccccc43)oc2=O)CC1,3,-65,-11,4,12,54*,45*,31*,
COC(=O)C1=CN(C)C=C(C(=O)OC)C1c1ccsc1,/,-92,/,/,3,70*,116*,118*,
CC1CCCCC12NC(=O)N(CC(=O)OCc1cccc(F)c1)C2=O (centres undefined),6,/,-3,-3,4,-1,/,/,
CCOC(=O)c1nc2sc3c(c2c(=O)[nH]1)CCC(C)C3 (centres undefined),-13,0,98,2,12,101*,74*,57*,
Cc1ccc(CCNC(=O)c2coc3nc4ccccc4nc23)cc1,-14,-1,-8,3,10,58*,99*,72*,
NC(=O)c1nsc(C(=O)N(c2ccccc2F)C(C(=O)NCc2ccccc2)c2ccc(O)cc2)c1N (centres undefined),-41,-3,-5,-1,19,45*,8,-7,
Oc1ccc(C2=NN(c3ccccc3)C(c3ccc(F)cc3)C2)cc1 (centres undefined),0,19,12,2,-7,101*,165*,148*,
CCOC(=O)C1=C(CSc2nc(-c3ccccc3)ccc2C#N)OC(N)=C(C#N)C1c1ccc(OC)cc1 (centres undefined),-55,-14,-4,1,15,74*,112*,93*,
CCn1ccnc1CNC(=O)c1ccc(OC2CCN(C(=O)COC)CC2)cc1,-2,2,2,2,1,3,/,/,
Cc1cc(C)c(NC(=O)CNC(=O)c2cc(C3CC3)nc3c2cnn3C(C)C)c(C)c1,/,/,/,/,8,35*,121*,92*,
CCn1c(SCC(=O)N2CCCc3ccccc32)nnc1-c1cccs1,2,3,1,-3,3,0,/,/,
CCN1CCN(CCNC(=O)c2ccc3nc(-c4cccc(C)c4)c(-c4cccc(C)c4)nc3c2)CC1,-4,-4,60,-1,18,30*,59*,51*,
CC1C=CCC2C(=O)N(c3ccc(OC(=O)c4ccco4)cc3)C(=O)C12 (centres undefined),6,7,-1,2,2,0,/,/,
Cc1cc2nc(-c3ccccc3)cc(=O)n2[nH]1,-5,-1,-3,0,-10,47*,+,+,
Nc1nccnc1C(=O)OCC(=O)NCCc1ccc(S(N)(=O)=O)cc1,-4,1,-7,0,10,88*,100*,91*,
Cc1ccc(N(C(=O)c2snc(C(N)=O)c2N)C(C(=O)NCC2CCCO2)c2ccc(C)o2)c(C)c1 (centres undefined),3,-9,7,3,4,23,/,/,
COCCCn1c(=O)/c(=C/c2ccccc2OC(F)F)s/c1=C(\C#N)C(=O)NCCOC,/,/,/,/,18,1,/,/,
COc1ccc(-n2nc3ccc(NS(C)(=O)=O)cc3n2)cc1Cl,1,/,7,0,11,92*,36*,22*,
CCOC(=O)C1CC(c2ccccc2)=NN1c1ccccc1 (centres undefined),/,/,/,/,23,72*,35*,28*,
Nc1nc(SCc2ccccc2)sc1C(=O)N1CCCCC1,/,/,/,/,22,-2,/,/,
O=S(=O)(c1ccc(Cl)c(NC(=S)N/N=C/c2ccc(O)cc2)c1)N1CCOCC1,-1,8,8,-1,27,-3,/,/,
COc1nc(=O)n(C2C=CC(=O)O2)cc1F (centres undefined),/,/,/,/,11,3,/,/,
SMILES,Rv3671c inh,RecA splice inh,Mtb bLac sens,Mtb UGM inh,GDH-TPI counter-1,FBA Mtb inh,Mtb FBA inh conf,GDH-TPI counter-2,others
Cc1cc(C(=O)Nc2ccccc2C(=O)O)c(C)o1,-2,/,-5,0,2,2,/,/,
CCOC(=O)c1cn(Cc2ccccc2)nc1-c1ccccc1,9,6,6,-2,1,0,/,/,
Cc1cc(=O)[nH]c2ccc(S(=O)(=O)N3CCOCC3)cc12,-2,-2,-5,1,-4,72*,124*,137*,
CC(=O)c1cc(F)c(N2CCN(C(=O)COc3ccccc3F)CC2)cc1C,4,-3,6,-2,7,38*,9,6,
CCc1nc2ccc(C(=O)NCCOc3ccc(OC)cc3)cn2c1N(C)Cc1nccn1C,/,/,/,/,1,-3,/,/,
CCCC(=O)Nc1ccc(-c2nc3cc(C)c(C)cc3o2)cc1,-53,2,26,5,24,87*,40*,40*,
COc1ccc(C2CC(c3cccs3)=NN2S(=O)(=O)c2ccc(C)cc2)cc1 (centres undefined),1,5,-13,4,9,0,/,/,
COc1ccc(C2=NN(c3ccccc3)C(c3ccc(OC)c(OC)c3)C2)cc1 (centres undefined),14,3,8,-3,11,80*,53*,51*,
Cc1nc(NC(=O)c2ccccc2)sc1-c1csc(Nc2cccc(F)c2)n1,-14,-4,0,-2,/,/,/,/,
C/C(=N\Nc1ccccc1)c1cc2ccccc2oc1=O,-2,-1,97,-1,11,65*,6,-8,
COc1ccc(OC)c2c1CCC2=O,4,0,-14,0,9,30*,71*,51*,
Cc1[nH]n(-c2ccccc2)c(=O)c1C=NCCc1ccccc1,-3,5,7,2,6,-1,/,/,
CCN(CC)c1ccc(N=Cc2ccc(N(CC)CC)cc2O)cc1,-19,-2,61,1,14,-5,/,/,
CN(CC(=O)Nc1cccc(S(=O)(=O)N2CCOCC2)c1)CC(=O)Nc1ccc(Cl)c(C(F)(F)F)c1,-24,7,71,3,3,-2,/,/,
